# Source: PubChem BioAssay AID485275 (NMMLSC, 2010)
# The campaign covered roughly 330,000 compounds. About 1,400 (0.42%) were called active. The entries come from a sample that favours actives as a whole. Values without a mark were called inactive.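 The calls were made as follows: active = plate passing quality check with inhibition over a set limit, or well fluorescence over plate mean plus 4 SD; inactive = the rest.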
# Test: antifungal drug efflux pump blockers, triplex strains – S. cerevisiae, Nile Red, multiplex, primary screen (AID 485275);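 also: Nile Red retained in pooled yeast measured as flow cytometry median fluorescence; 0% = buffer negative control and 100% = Enniatin B positive control; higher means more Nile Red kept so more efflux inhibition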
# Settings: S. cerevisiae Candida pump triplex, at 10 µM, hits give high values
row,Structure (SMILES),inhibition
1,CCCn1nc(C(=O)NNC(=O)CCOc2ccccc2OCC)c2ccccc2c1=O,-0.08%
2,CCCSc1ccc([C@H]2N[C@@](Cc3ccccc3)(C(=O)OC)[C@H]3C(=O)N(C)C(=O)[C@@H]23)cc1,0.02%
3,CCCc1nc(N2CCN(C)CC2)c2sc(=S)n(-c3ccccc3)c2n1,0.75% (active)
4,COc1ccc(C(=O)C2CCCN(Cc3cccn3-c3ccccn3)C2)c(C)c1 (stereo not given),0.98% (active)
5,COc1cc(Cl)c(C)cc1NC(=O)CSc1nnc(-c2cccnc2)n1Cc1ccco1,0.03%
6,NC(=O)c1cc(S(=O)(=O)NCCCc2ccco2)cs1,-0.02%
7,Cc1cccc(-n2c(N)c(C(=O)N3CCN(C)CC3)sc2=S)c1,-0.2%
8,COc1cccc(OC)c1C(=O)Nc1sc2c(c1C(N)=O)CCCC2,-0.23%
9,O=C(Nc1ccc(NC(=O)c2cccs2)cc1)c1ccc2ccccc2c1,1.22% (active)
10,COC(=O)c1ccc2c(c1)S(=O)(=O)NC(=NCCCN1CCOCC1)S2,0%
11,CC1CCCC(N2CCN(C(=O)c3ccc(F)cc3)CC2)C1 (stereo not given),-0.1%
12,COc1ccccc1NC(=O)[C@H](COCc1ccccc1)NC(=O)OC(C)(C)C,-0.12%
13,O=C(NCCc1ccccn1)c1cc(-c2ccc(Cl)cc2)nc2ccccc12,0.18%
14,O=c1[nH]c2ccccc2n2c(-c3ccccc3)nnc12,0.01%
15,CC1CCCCC1NC(=O)Cn1c(=O)cnc2ccccc21 (stereo not given),-0.23%
16,COc1ccc(/C=C(\C#N)c2c[nH]c3ccccc23)cc1,0.35%
17,CCN(CC(=O)Nc1c(F)cccc1F)C(=O)c1cnc(C)cn1,-0.12%
18,O=C(CCNC(=O)c1ccc([N+](=O)[O-])cc1)Nc1ccccc1N1CCOCC1,0.19%
19,CCc1ccc(NC(=O)Cn2ncn3c(cc4ccccc43)c2=O)cc1,0.97% (active)
20,COc1ccc(N(CC(=O)NCC2CCCO2)C(=O)CCC(=O)Nc2nccs2)c(OC)c1 (stereo not given),0.02%
21,COc1c(C(C)C)oc2cc3oc(=O)ccc3cc12,0%
22,CCN1CCN(c2ccc(S(=O)(=O)N3CCCCC3)cc2NC(=O)Cc2c(Cl)cccc2Cl)CC1,-0.36%
23,NNC(=O)COc1ccc(C2SCCS2)cc1,0.52% (active)

row,Structure (SMILES),inhibition
1,O=C(CCC(=O)N1CCCC1)Nc1ccc([N+](=O)[O-])cc1,0.32%
2,Cc1cccc(CCNC(=O)Cn2ncc3c([nH]c4ccc(C)cc43)c2=O)c1,0.33%
3,N#Cc1ccc(CN2CCN(CC(=O)Nc3ccccc3C(=O)NC3CC3)CC2)cc1,0.14%
4,CC1CC(C)CN(C(=O)C2CC(=O)N(c3ccc(F)cc3)C2)C1 (stereo not given),-0.06%
5,Cc1cccc(NC(=O)COc2ccc(Br)cc2C)n1,-0.04%
6,O=C1CC(NNc2ccccc2)C(=O)N1c1cccc(Cl)c1 (stereo not given),0.07%
7,CCOC(=O)N1CCN(S(=O)(=O)c2ccc(C(=O)Nc3ccc(F)cc3F)cc2)CC1,-0.12%
8,Cc1nn(C)cc1N1C(=O)c2cccc3c(N)ccc(c23)C1=O,0.48% (active)
9,Cc1ccc(NC(=O)c2ccc(Cl)nc2)cc1S(=O)(=O)N1CCOCC1,0.15%
10,CCCCN1C(=O)/C(=C/C=C2/C=Cc3ccccc3N2CC)SC1=S,1% (active)
11,CCn1c(SCC(=O)NC2CC2)nnc1-c1ccccn1,-0.04%
12,O=C(Cc1ccc(Br)cc1)N1CCN(c2ccccn2)CC1,11.1% (active)
13,Cc1ccccc1Nc1nc(-c2cccnc2)cs1,0.3%
14,Cc1cc(-c2ccc(S(=O)(=O)N3CCc4ccccc4C3)s2)on1,-0.2%
15,O=C(N/N=C\c1cc2c(cc1Cl)OCO2)c1ccc(Br)s1,0.06%
16,Cc1ccc(-n2c(SCC(=O)Nc3ncc(Cl)cc3Cl)nc3ccccc32)cc1,0.75%
17,CCC(=O)Nc1ccc(S(=O)(=O)Nc2c(NC)c3ccccc3oc2=O)cc1,0.02%
18,CCOc1ccccc1C1NC(=O)NC(C)=C1C(=O)OCc1ccco1 (stereo not given),0.02%
19,O=C(Cn1c(COc2ccccc2)nc2ccccc21)Nc1cc(Cl)c(Cl)cc1Cl,0.72% (active)
20,COc1ccc2cc(C3=CC(=O)C[C@H](c4ccc5c(c4)OCO5)C3)ccc2c1,-0.01%
21,CCOC(=O)c1c(N=CN(C)C)c(C#N)c2n1CCCC2,-0.18%
22,CCOc1ccc(CCNC(=O)Nc2ccccc2)cc1OCC,-0.23%
23,O=C(NCc1ccc2c(c1)OCO2)c1cc(F)c(F)cc1Cl,0.18%

row,Structure (SMILES),inhibition
1,CCCCCC(=O)Nc1ccc(C(=O)N/N=C/c2ccc([N+](=O)[O-])cc2)cc1,9.14% (active)
2,O=C(Cc1ccccc1Cl)N1CCN(c2ccccn2)CC1,-0.02%
3,COc1ccccc1/C=C/C=N/n1c(-c2ccc(Cl)cc2Cl)n[nH]c1=S,0.42% (active)
4,CC(C)(C)OC(=O)N1CCC(C(=O)NNC(=O)c2ccc(Cl)cc2Cl)CC1,-0.04%
5,CSCCC(NC(=O)COc1ccccc1)C(=O)OCCOc1ccc(F)cc1 (stereo not given),0.07%
6,Cc1ccc(C(=O)Nc2nc3ccc(Cl)cc3s2)o1,-0.17%
7,Cc1ccc(C(=O)Nc2ccc(NC(=O)c3cccs3)cc2)c(C)c1,0.18%
8,O=C(CSc1nnc(-c2cccnc2)n1Cc1ccco1)c1ccc(Cl)c(Cl)c1,0.84% (active)
9,COc1ccccc1-c1sc2ccccc2c1-c1ccc(C(C)=O)cc1,-0.1%
10,COc1ccc(C(=O)NC2CC(C)(C)Cc3c2cnn3-c2ccccc2)c(OC)c1 (stereo not given),1.15% (active)
11,Cc1oc2cc3oc(=O)ccc3cc2c1C,2.16% (active)
12,CC[n+]1cc(C)ccc1/C=C/c1ccc(N(C)C)cc1,5.98% (active)
13,C=CCC[C@H](Cc1ccc(F)cc1)C(=O)OC[C@@H](Cc1c[nH]c2ccccc12)NC(=O)[C@H](CC=C)CC(=O)N[C@H](CO)Cc1ccccc1,-0.27%
14,CCc1ccc(OCC(=O)OCC(=O)c2c(N)n(C)c(=O)n(C)c2=O)cc1,-0.05%
15,Cc1noc(C)c1S(=O)(=O)N(C)C[C@H]1Oc2c(NC(=O)Nc3ccc4c(c3)OCO4)cccc2C(=O)N([C@H](C)CO)C[C@@H]1C,0.73%
16,CC(=O)N1c2ccccc2N(Cc2ccc([N+](=O)[O-])cc2)C(=O)C1(C)C,0.1%
17,Cc1ccc(-c2nn(-c3ccc(F)cc3)cc2C(=O)NCC(c2cccs2)N2CCOCC2)cc1 (stereo not given),0.02%
18,O=S(=O)(c1ccccc1)N1CCc2ccccc21,0.75% (active)
19,Brc1cnc2ccccc2c1N1CCCCC1,0.04%
20,O=C(CCc1c[nH]c2ccccc12)NCCOc1ccccc1,-0.08%
21,COc1ccc(S(=O)(=O)N2CCOC2CNC(=O)C(=O)NCc2ccc(F)cc2)cc1 (stereo not given),5.66% (active)
22,O=C(NCc1ccc2c(c1)OCO2)C(=O)NCC1OCCN1S(=O)(=O)c1ccc(F)cc1 (stereo not given),0.25%
23,O=C(CCN1C(=O)C2C3C=CC(C3)C2C1=O)Oc1ccc2ccccc2c1 (stereo not given),0.01%

row,Structure (SMILES),inhibition
1,CCn1cc(C(=O)N2CC(C)CC(C)C2)c(=O)c2cc(S(=O)(=O)N3CCCC3)ccc21 (stereo not given),0.08%
2,O=c1oc2ccccc2c(NC2CCCCC2)c1NS(=O)(=O)c1ccc(Cl)cc1,-0.01%
3,COc1ccc(-c2sc3ccccc3c2-c2ccc(OCCN3CCOCC3)cc2)cc1,0.31%
4,CCOCCCn1c(NN)nc2ccccc2c1=O,0.04%
5,COc1ccc(Cc2nnc(SCC(=O)Nc3ccc(C)c(C)c3)o2)cc1OC,-0.04%
6,Cc1nc2c(C(=O)NCc3ccc4c(c3)OCO4)c[nH]n2c(=O)c1Cc1ccccc1F,0.63% (active)
7,O=C1c2ccccc2[C@@H]2C[C@@H](O)[C@H](Nc3ccccc3Cl)CCN12,0.16%
8,COc1ccc(-n2nnc3c(=O)n(CC(=O)N4CCC(Cc5ccccc5)CC4)cnc32)cc1,0.1%
9,Cc1c(CCOC(=O)c2cc([N+](=O)[O-])ccc2Cl)sc[n+]1CCCCS(=O)(=O)[O-],0.04%
10,COc1ccc(CNc2ccc3c(c2)CCC3)cc1OC,0%
11,CCOC(OCC)c1ccc(/C=C\c2nccc(N)n2)cc1,-0.05%
12,CC12CCC(C(=O)N(NC(=O)c3ccccc3O)C1=O)C2(C)C (stereo not given),-0.08%
13,S=c1[nH]nc(-c2ccncc2)n1/N=C/c1ccccc1Cl,0.13%
14,COc1ccc(/C=C/C(=O)OCC(=O)Nc2cccc(Oc3ccccc3)c2)c(OC)c1,-0.02%
15,Cc1ccc(N2CCN(c3ccc(C)cc3)C2c2ccccn2)cc1,0.22%
16,CC(=O)Nc1ccc(/C(C)=N/NC(=O)CN(c2ccccc2Br)S(C)(=O)=O)cc1,0.36%
17,O=C(COC(=O)Cn1cnc2ccccc2c1=O)NCc1ccccc1Cl,0.17%
18,O=C(NN1C(=O)C2C3C=CC(O3)C2C1=O)c1ccncc1 (stereo not given),0.07%
19,CC(=O)N1c2ccc(S(=O)(=O)N3CCC(C(=O)N4CCN(c5ccccc5)CC4)CC3)cc2CC1C (stereo not given),-0.03%
20,CCCCN1C(=O)CCC(C(=O)O)C1c1ccc(OC)cc1 (stereo not given),0.12%
21,COc1ccc(C(=O)C2CCCN(Cc3ccc4nonc4c3)C2)c(C)c1 (stereo not given),0.05%
